Test results: PubChem BioAssay (NCATS)
Inconclusive results are not listed. A number with no mark means an inactive call. The source made the active and inactive calls. The call rests on the fitted dose curve; in most records, active means well fitted inhibition curve with a large enough effect; inconclusive means small, poorly fitted or top-dose-only effect; inactive means flat fitted curve, though single readings scatter. Bridge positions count the residues as written; N and C are the ends. Square brackets hold non-standard residues; d marks the D form. Peptide text beside a SMILES is read from it. * marks the point of attachment. Ileψ(thiazoline)Cys = CC[C@H](C)[C@H](N)C1=N[C@H](C(=O)*)CS1; d(aIle) = CC[C@H](C)[C@@H](N)C(=O)O; dOrn = NCCC[C@@H](N)C(=O)O

System: CP262
Experiment: qHTS profiling for inhibitors of Plasmodium falciparum proliferation (AID 504749); further: nearly all actives have a fitted effect of over 60% in size;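 on activity, negative = inhibition: 0% = DMSO vehicle and full inhibition = artemisinin control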
Details: P. falciparum in erythrocytes, SYBR Green DNA, 72 h; series mostly up to 12.8 µM; activity, negative = inhibition: at the top concentration
Summary of the method: (§1)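 Each compound contacts P. falciparum-infected red blood cells for 72 h at 37 C; lysis buffer (Tris, EDTA, saponin, Triton X, SYBR Green I) is added and fluorescence measured next morning; values normalized to controls.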
Potency means the concentration at half of the fitted maximal effect.

SMILES	activity, negative = inhibition
C[C@@H]1C[C@H]2[C@@H]3C[C@H](F)C4=CC(=O)C=C[C@@]4(C)[C@]3(F)[C@H](O)C[C@]2(C)[C@@]1(O)C(=O)CO	10.4%
C[C@H](O)Cn1cnc2c1c(=O)n(C)c(=O)n2C	-0.844%
CCCCC[C@H](O)/C=C\[C@@H]1[C@H](O)CC(=O)[C@@H]1CCCCCCC(=O)O	0.653%
CC(=C(CCOP(=O)(O)O)SC(=O)c1ccccc1)N(C=O)Cc1cnc(C)nc1N	0.0653%
NC[C@@H]1O[C@@H](O[C@H]2[C@H](O)[C@H](O[C@@H]3O[C@H](CO)[C@@H](O)[C@H](N)[C@@H]3O)[C@@H](N)C[C@H]2N)[C@H](N)C[C@@H]1O	2.03%
CCc1c(C)[nH]c2c1C(=O)[C@H](CN1CCOCC1)CC2	1.57%
C=C1c2c(Cl)ccc(O)c2C(O)=C2C(=O)[C@@]3(O)C(O)=C(C(N)=O)C(=O)[C@@H](N(C)C)[C@@H]3[C@@H](O)[C@H]12	-0.0828%
CCC(=O)OCC(=O)[C@@]1(OC(=O)CC)[C@H](C)C[C@@H]2[C@@H]3[C@H]([C@@H](O)C[C@@]21C)[C@]1(C)C=CC(=O)C=C1C[C@@H]3Cl	0%
CC[C@H](C)[C@H](N)C1=N[C@H](C(=O)N[C@@H](CC(C)C)C(=O)N[C@@H](CCC(=O)O)C(=O)N[C@@H](C(=O)N[C@H]2CCCCNC(=O)[C@@H](CC(N)=O)NC(=O)[C@@H](CC(=O)O)NC(=O)[C@@H](Cc3cnc[nH]3)NC(=O)[C@@H](Cc3ccccc3)NC(=O)[C@@H]([C@@H](C)CC)NC(=O)[C@@H](CCCN)NC2=O)[C@@H](C)CC)CS1 ({Ileψ(thiazoline)Cys}-LE[d(aIle)]K[dOrn][d(aIle)][dF][dH][dD][dN]; lactam 4-C)	3.15%
C[C@@H](CNC1CCCCC1)OC(=O)c1ccccc1	-17.6%
CCOC(=O)O[C@@H](C)OC(=O)[C@@H]1N2C(=O)[C@@H](NC(=O)[C@@H](N)c3ccccc3)[C@H]2SC1(C)C	-1.97%
Cc1cccc(CN2CCN([C@@H](c3ccccc3)c3ccc(Cl)cc3)CC2)c1	0.344%
Cc1ccsc1/C=C\C1=NCCCN1C	0%
O=C(O)COCCN1CCN([C@@H](c2ccccc2)c2ccc(Cl)cc2)CC1	-0.339%
C#C[C@]1(O)CC[C@@H]2[C@H]3CCC4=CCCC[C@@H]4[C@@H]3CC[C@@]21C	6.46%
CC1(C)[C@@H](OC(=O)CCC(=O)O)CC[C@@]2(C)[C@H]1CC[C@@]1(C)[C@H]2C(=O)C=C2[C@H]3C[C@](C)(C(=O)O)CC[C@]3(C)CC[C@@]21C	-1.87%
C[C@H](CCC(=O)O)[C@H]1CC[C@@H]2[C@@H]3[C@@H](O)C[C@H]4C[C@@H](O)CC[C@@]4(C)[C@H]3CC[C@@]21C	2.28%
CN1CCO[C@H](c2ccccc2)c2ccccc2C1	-0.371%

System: CP265
Experiment: as above
Details: P. falciparum in erythrocytes, SYBR Green DNA, 72 h; series mostly up to 12.8 µM; activity, negative = inhibition: at the top concentration
Summary of the method: as §1

SMILES	activity, negative = inhibition	Potency
C[C@@H]1C[C@H]2[C@@H]3C[C@H](F)C4=CC(=O)C=C[C@@]4(C)[C@]3(F)[C@H](O)C[C@]2(C)[C@@]1(O)C(=O)CO	-0.266%	–
C[C@H](O)Cn1cnc2c1c(=O)n(C)c(=O)n2C	-1%	–
CCCCC[C@H](O)/C=C\[C@@H]1[C@H](O)CC(=O)[C@@H]1CCCCCCC(=O)O	-11.2%	–
CC(=C(CCOP(=O)(O)O)SC(=O)c1ccccc1)N(C=O)Cc1cnc(C)nc1N	9.01%	–
NC[C@@H]1O[C@@H](O[C@H]2[C@H](O)[C@H](O[C@@H]3O[C@H](CO)[C@@H](O)[C@H](N)[C@@H]3O)[C@@H](N)C[C@H]2N)[C@H](N)C[C@@H]1O	2.97%	–
CCc1c(C)[nH]c2c1C(=O)[C@H](CN1CCOCC1)CC2	-1.88%	–
C=C1c2c(Cl)ccc(O)c2C(O)=C2C(=O)[C@@]3(O)C(O)=C(C(N)=O)C(=O)[C@@H](N(C)C)[C@@H]3[C@@H](O)[C@H]12	-6.45%	–
CC[C@H](C)[C@H](N)C1=N[C@H](C(=O)N[C@@H](CC(C)C)C(=O)N[C@@H](CCC(=O)O)C(=O)N[C@@H](C(=O)N[C@H]2CCCCNC(=O)[C@@H](CC(N)=O)NC(=O)[C@@H](CC(=O)O)NC(=O)[C@@H](Cc3cnc[nH]3)NC(=O)[C@@H](Cc3ccccc3)NC(=O)[C@@H]([C@@H](C)CC)NC(=O)[C@@H](CCCN)NC2=O)[C@@H](C)CC)CS1 ({Ileψ(thiazoline)Cys}-LE[d(aIle)]K[dOrn][d(aIle)][dF][dH][dD][dN]; lactam 4-C)	2.73%	–
O=C(N/N=C\c1ccc([N+](=O)[O-])o1)c1ccc(O)cc1	–	3.16 µM (active)
CCOC(=O)O[C@@H](C)OC(=O)[C@@H]1N2C(=O)[C@@H](NC(=O)[C@@H](N)c3ccccc3)[C@H]2SC1(C)C	2.44%	–
Cc1ccsc1/C=C\C1=NCCCN1C	3.99%	–
O=C(O)COCCN1CCN([C@@H](c2ccccc2)c2ccc(Cl)cc2)CC1	-22%	–
C#C[C@]1(O)CC[C@@H]2[C@H]3CCC4=CCCC[C@@H]4[C@@H]3CC[C@@]21C	-0.379%	–
CC1(C)[C@@H](OC(=O)CCC(=O)O)CC[C@@]2(C)[C@H]1CC[C@@]1(C)[C@H]2C(=O)C=C2[C@H]3C[C@](C)(C(=O)O)CC[C@]3(C)CC[C@@]21C	-3.49%	–
